Results filed as inconclusive are left out. For some assays here: Entries with a potency or affinity are not part of this list. The source made the active and inactive calls. Unless noted, the rule behind the calls is not given here.
Key:
[1] = blockers of polyQ-driven CASP3 activation – cell-based (AID 1583); details: polyglutamine-induced caspase-3 activation, cell assay; stronger effect = higher value;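 tested at 10 µM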
[2] = yeast 75Q aggregation reduction – 75Q-TubU reporter (AID 1593); details: Yeast 75Q polyglutamine aggregation reporter
[3] = restoration of touch response, mutant HTT neurons – whole organism, C. elegans mechanosensory neurons, N-terminal huntingtin (AID 1599); details: C. elegans polyQ-huntingtin mechanosensory neurons, stronger effect = higher value
[4] = blockers of cytochrome c efflux from mitochondria – biochemical, purified mitochondria (AID 1603); details: stronger effect = lower value;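 note: mouse liver mitochondria challenged with calcium chloride; signal normalized to the plate average as 100%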
[5] = polyglutamine aggregate formation blockers (AID 1604); details: polyglutamine-induced protein aggregation inhibition assay; stronger effect = higher value; tested at 2.5 µM
[6] = glutamate transport activators, MN-1 cells, MN-1 cell line (AID 1612); details: MN-1 motor neuron cells, stronger effect = higher value;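 note: tested at 1 µM final; 0% = mean of DMSO vehicle wells on each plate; positive means more glutamate uptake than control and negative means less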
[7] = GFP-Q80 aggregate reduction, neuronal-like cells, cell-based, NGF-treated PC12, GFPQ80 (AID 1614); details: PC12 NGF-treated GFP-polyQ80 inclusion reduction;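 note: lower means fewer inclusions and 0 means no inclusions at all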
[8] = 75Q-TubH aggregate inhibition, S. cerevisiae, yeast (AID 1616); details: S. cerevisiae 75Q-TubH polyglutamine aggregation suppression; stronger effect = higher value
[9] = compounds altering viability of human ES cells (AID 493140); details: human embryonic stem cell survival screen; stronger effect = higher value;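 note: cells exposed to compounds for four days before counting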
[10] = target: ATP-dependent translocase ABCB1 (Homo sapiens) (UniProt P08183); assay: P-glycoprotein substrate transport blockade – cell-based (AID 377; in the data active = fluorescence slope change above about 50%); details: MDR1-expressing cells, fluorescent substrate accumulation slope; stronger effect = higher value; concentration not given here
Sequence of ATP-dependent translocase ABCB1 (Homo sapiens) (P08183 whole entry, looked up): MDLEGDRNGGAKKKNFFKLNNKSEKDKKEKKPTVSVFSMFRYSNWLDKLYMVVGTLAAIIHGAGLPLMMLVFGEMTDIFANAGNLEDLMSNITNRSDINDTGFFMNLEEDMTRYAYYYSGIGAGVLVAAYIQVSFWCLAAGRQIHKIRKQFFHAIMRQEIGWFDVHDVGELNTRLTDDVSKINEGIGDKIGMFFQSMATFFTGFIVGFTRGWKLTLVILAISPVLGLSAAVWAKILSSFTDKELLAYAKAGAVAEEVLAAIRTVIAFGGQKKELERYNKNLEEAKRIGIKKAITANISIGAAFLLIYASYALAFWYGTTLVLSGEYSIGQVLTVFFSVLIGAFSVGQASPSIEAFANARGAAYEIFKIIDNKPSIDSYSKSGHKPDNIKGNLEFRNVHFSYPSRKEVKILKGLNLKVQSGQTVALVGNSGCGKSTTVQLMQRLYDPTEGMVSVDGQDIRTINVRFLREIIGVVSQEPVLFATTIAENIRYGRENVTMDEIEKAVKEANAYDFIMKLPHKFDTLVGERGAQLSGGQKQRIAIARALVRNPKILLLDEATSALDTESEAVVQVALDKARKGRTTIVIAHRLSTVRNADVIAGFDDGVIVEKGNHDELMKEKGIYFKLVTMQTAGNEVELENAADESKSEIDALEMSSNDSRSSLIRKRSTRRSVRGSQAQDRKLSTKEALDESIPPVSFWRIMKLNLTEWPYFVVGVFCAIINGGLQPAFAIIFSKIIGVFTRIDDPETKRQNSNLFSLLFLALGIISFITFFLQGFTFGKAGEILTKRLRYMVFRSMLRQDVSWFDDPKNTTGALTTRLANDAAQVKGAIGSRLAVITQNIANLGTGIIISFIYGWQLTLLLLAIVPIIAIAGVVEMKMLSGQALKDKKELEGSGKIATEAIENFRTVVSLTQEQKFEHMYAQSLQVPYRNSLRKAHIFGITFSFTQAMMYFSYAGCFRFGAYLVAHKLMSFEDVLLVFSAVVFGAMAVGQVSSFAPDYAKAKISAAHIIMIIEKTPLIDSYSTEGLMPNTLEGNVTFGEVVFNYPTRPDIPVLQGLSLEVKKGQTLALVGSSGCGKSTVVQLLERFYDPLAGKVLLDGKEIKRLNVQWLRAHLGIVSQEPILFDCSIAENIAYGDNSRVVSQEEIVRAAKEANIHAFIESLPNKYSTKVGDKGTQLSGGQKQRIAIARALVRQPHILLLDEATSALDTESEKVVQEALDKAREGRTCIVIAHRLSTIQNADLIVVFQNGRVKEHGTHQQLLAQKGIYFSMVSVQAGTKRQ

[11] = compounds altering circadian rhythm period length – cell-based, LOPAC library, luminescence reporter (AID 2774); details: circadian reporter cells, at 7 µM, actives lie on both sides;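 note: values are relative to mean of DMSO wells on each plate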

Structure (SMILES) | inhibition [1] [%] | score [2] | rescue above control [3] | cytochrome c release ratio [4] | inhibition of aggregation [5] [%] | glutamate uptake change [6] [%] | inclusion score [7] | aggregation suppression score [8] | survival [9] | fluorescence slope change [10] | period change [11]
CCn1cc(C(=O)O)c(=O)c2cnc(N3CCNCC3)nc21 | -5.14 | 1.35 | 5.83 | 0.98 | 72.4 | -1.23 | 2 | 1.16 | 5.25 (inactive) |  | 
Nc1ccc(S(=O)(=O)Nc2cnc3ccccc3n2)cc1 | 26.1 | 1.42 | 9.63 | 1.1 | 22.7 | 6.13 | 2 | 1.52 | 3.75 (inactive) |  | 
Nc1ccc(C(=O)NCC(=O)O)cc1 | 5.11 | 1.21 | 11.2 | 1.41 | 83.6 | -9.5 | 2 | 1.33 | 1.83 (inactive) |  | 
Oc1ccc(Cl)cc1Cc1cc(Cl)ccc1O | 7.6 | -0.49 | 0 | 0.36 | 29.6 | -22.2 |  | -0.099 |  |  | 
CCC(Cc1c(I)cc(I)c(N)c1I)C(=O)O (stereo not given) | -9.96 | -1.24 | -0.81 | 1.14 | 1.96 | 7.36 | 2 | 0.027 | 8.83 (inactive) |  | 
CC1=C(C(=O)O)N2C(=O)[C@@H](NC(=O)[C@H](N)c3ccc(O)cc3)[C@H]2SC1 | -20.4 | 1.38 | 2.74 | 0.96 | 74.6 | -6.33 | 2.5 | 1.47 | 5 (inactive) |  | 
Oc1c(I)cc(I)c2cccnc12 | 17.6 | -0.2 | -12.4 | 1.04 | 24.2 | 78.2 |  | 0.108 |  |  | 
CC(=O)OC/C=C(C)/C=C/C=C(C)/C=C/C1=C(C)CCCC1(C)C | -4.49 | 1.02 | 0.33 | 1.12 | 85.2 | -12.9 |  | 0.917 |  |  | 
Nc1ccc(S(N)(=O)=O)cc1 | -14.5 | 1.26 | 0.93 | 1.06 | 81.5 | -2.33 | 2 | 1.25 | 5.08 (inactive) |  | 
Oc1c(Br)cc(Br)c2cccnc12 | 46.3 | -0.06 | 10.9 | 2 | 80.3 | 4.76 |  | -0.0132 |  |  | 
CN1C(C(=O)Nc2ccccn2)=C(O)c2sccc2S1(=O)=O | -15.4 | 0.84 | -5.04 | 1.03 | 69.7 | -15.9 | 2 | 0.632 | 5.08 (inactive) |  | 
CCCCCCc1ccc(O)cc1O | 8.69 | 0 | -4.19 | 0.54 | 56.7 | 15.5 |  | -0.0012 |  |  | 
C=CCSCC1Nc2cc(Cl)c(S(N)(=O)=O)cc2S(=O)(=O)N1 (stereo not given) | -19.5 | 0.96 | 4.12 | 0.99 | -7.48 | -15.5 | 2 | 0.983 | 6.42 (inactive) |  | 
COc1cc(C(=O)NCc2ccc(OCCN(C)C)cc2)cc(OC)c1OC | 17.1 | 1.06 | -0.31 | 0.61 | 75.6 | 0.14 | 2 | 0.824 | 15.8 (inactive) |  | 
CCN(CC)CCOc1ccc(/C(=C(\Cl)c2ccccc2)c2ccccc2)cc1 | -2.8 | -0.01 | 11.2 | 4.67 | 46.5 | -0.41 |  | 0.524 |  |  | 
NC(=O)NC1NC(=O)NC1=O (stereo not given) | 2.28 | 1.2 | -1.57 | 0.93 | 74.6 | -8.53 | 2 | 0.815 | 26.8 (inactive) |  | 
Cc1cc(=O)n(-c2ccccc2)n1C | 22 | 1.07 | 2.73 | 1.13 | 22.2 | -12.9 | 2 | 1.35 | 27 (inactive) |  | 
Cc1cc(C)nc(NS(=O)(=O)c2ccc(N)cc2)n1 | 5.54 | 1.45 | -12.8 | 1.13 | 22.2 | 2.45 | 2 | 1.21 | 3.75 (inactive) |  | 
O=C(OCc1ccccc1)c1ccccc1 | 4.26 | 0.45 | 0.5 | 1.04 | 74 | 36 |  | 0.363 |  |  | 
CCC(=O)O[C@H]1[C@H](O[C@@H]2[C@@H](C)[C@H](O[C@H]3C[C@@](C)(OC)[C@@H](O)[C@H](C)O3)[C@@H](C)C(=O)O[C@H](CC)[C@@](C)(O)[C@H](O)[C@@H](C)C(=O)[C@H](C)C[C@@]2(C)O)O[C@H](C)C[C@@H]1N(C)C | -0.34 | -0.96 | 11.4 | 1.02 | 87.3 | -11.5 |  | -0.59 |  |  | 
NC(=NCCCCCCN=C(N)/N=C(\N)Nc1ccc(Cl)cc1)/N=C(\N)Nc1ccc(Cl)cc1 | 66.8 | 0.16 | 0 | 12.9 | 79.3 | -13.4 |  | 0.0711 | 3.17 (inactive) | 250% (active) | 
NC(CO)C(=O)NNCc1ccc(O)c(O)c1O (stereo not given) | 5.62 | 1.68 | 7.52 | 0.53 | 89.7 | 11.3 |  | 1.23 | 2.42 (inactive) |  | 0.075 h (inactive)
CCCCOc1ccc(C(=O)CCN2CCCCC2)cc1 | -5.19 | 1.14 | 14.1 | 0.48 | 80.3 | 1.68 |  | 1.27 | 4.92 (inactive) |  | 
CCCCCCOc1ccccc1C(N)=O | 0.61 | 0.45 | -0.6 | 1.11 | 67.5 | 0.56 |  | 0.156 |  |  | 
COc1ccc(C(=O)c2ccccc2)c(O)c1 | 16.9 | 0.23 | 9.82 | 1.17 | 35 | 5.28 |  | 0.225 | 3.25 (inactive) |  | 
O=C(OCC(O)CO)c1ccccc1Nc1ccnc2cc(Cl)ccc12 (stereo not given) | 18.5 | 1.22 | -8.14 | 1.02 | 23.8 | 4.05 |  | 0.893 | 17.9 (inactive) | 88.6% (active) | 
Nc1nc(=S)c2[nH]cnc2[nH]1 | 7.19 | 1.07 | -10.2 | 0.96 | 83.1 | -1.16 |  | 1.86 |  |  | 
CC1CCC(NC(=O)N(CCCl)N=O)CC1 (stereo not given) | 13.6 | 0.02 | -12.6 | 1.01 | 26.4 | -7.99 |  | 0.0109 |  | 10.9% (inactive) | 
Oc1ccc(Cl)c2cccnc12 | 19.1 | -0.02 | -0.67 | 0.81 | 63.5 | 42.4 |  | 0.0533 |  |  | 
CSc1ccc2c(c1)C(N1CCN(C)CC1)Cc1ccccc1S2 (stereo not given) | 7.11 | 0.84 | 0 | 4.27 | 80.6 | 5.12 |  | 1.18 | 1.5 (inactive) |  | 0.085 h (inactive)
